Screening data from PubChem BioAssay.
p97 ATPase inh: inhibitors of human p97 ATPase, primary screen, biochemical. Transitional endoplasmic reticulum ATPase (Homo sapiens), P55072. 220,000 compounds, 0.42% hits. AID 1481, 2009. recombinant p97 ATPase, Kinase-Glo ATP luminescence, 3 h. inhibition, % at 8 µM; in the data active = inhibition above about 15%
L major viab: Leishmania major promastigote growth inhibition, primary screen; Leishmania major promastigotes, resazurin fluorescence viability; inhibition, % at 10 µM; 200,000 compounds, 9% hits; in the data active = inhibition above about 50%;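 note: promastigotes grown with compound for 44 hours at 28 °C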
Insulin prom inh: inhibitors of insulin promoter-driven GFP, primary screen, imaging, TRM-6 cells (human fetal islet line), eGFP reporter, cell count. reporter expression induced with tamoxifen. inhibition, % at 2 µM. 130,000 compounds, 0.9% hits. AID 1273, 2008;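 active = inhibition above the mean plus 3 SD, with well images judged a real hit on visual review, cut at about 60% in these data, passing the limit was not always enough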
ROMK primary: ROMK potassium channel modulators, primary screen, cell-based, thallium flux, MLSMR library | Tet-inducible ROMK, thallium flux fluorescence; actives lie on both sides | B-score at 10 µM | 130,000 compounds, 2% hits | AID 1918, 2009;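 active = signal ratio slope over the read window, or its plate-corrected B-score, at least 3 SD from the plate mean, either direction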;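 note: B-score of the F/F0 ratio slope over 7 to 12 s after thallium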
HCT116 bCat-KO: primary screen for growth suppressors in beta-catenin knockout HCT116 cells (colon tumor, human) | HCT116 beta-catenin knockout viability, CellTiter-Glo, 60 h; active compounds read low | viability, % at 10 µM | 140,000 compounds, 1.5% hits;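 active = viability at or under a set limit, the compound median less 4 SD, cut at about 6% in these data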
PTEN del growth: growth suppression of PTEN-null HCT116, primary screen, cell-based, CellTiter-Glo. HCT116 PTEN-null viability, 60 h; active compounds read low. viability, % at 10 µM. 140,000 compounds, 1.2% hits;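 active = viability at or below a set limit, 4 SD under the median of all tested compounds, cut at about 3.7% in these data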;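 note: PTEN knockout HCT116 line with beta catenin targeted HCT116 as companion control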
ROMK retest: ROMK channel modulator hit retest, confirmation, cell-based, thallium flux, duplicate, resupplied hits | shares compounds with ROMK primary | fluorescence ratio; active compounds read low | normalized thallium flux (F/F0 slope) at 10 µM | 3,000 compounds, 54% hits | AID 1917, 2009;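 active = Flux at 10 µM at least 3 SD below or above vehicle control mean in one or both replicates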
Numbers stand for hits; . = inactive; / = no result given. Rows were chosen to be rich in hits. Some 10% of all compounds tested hit in one or more screens of this group.

SMILES	p97 ATPase inh	L major viab	Insulin prom inh	ROMK primary	HCT116 bCat-KO	PTEN del growth	ROMK retest
N#Cc1cc2c(nc1S(=O)(=O)Cc1ccccc1)CCCC2	.	.	/	.	/	/	/
Cc1ccc(Nc2nc(N)nc(CN3CCN(c4ccccc4)CC3)n2)cc1Cl	.	.	/	.	.	.	/
O=C(Cn1c(CO)nc2ccccc21)Nc1ccccc1Cl	.	.	/	-2.5	/	/	0.062
O=C(COC(=O)/C=C/c1ccccc1Cl)NC1CCCCCC1	.	.	.	.	/	/	/
O=C(COC(=O)Cc1ccc(Cl)cc1)Nc1cc(S(=O)(=O)N2CCOCC2)ccc1N1CCCC1	.	.	/	-4.32	.	.	0.0608
Cc1cccc(Nc2nc3c(S(=O)(=O)c4ccccc4)nnn3c3ccccc23)c1	.	50.5	.	.	.	.	.
S=C(CN1CCCC1=S)NCCc1ccccc1	.	/	/	/	/	/	.
CCCn1c(SCC(=O)Nc2ccccc2N2CCCCC2)nc2c1c(=O)n(C)c(=O)n2C	.	.	/	-2.64	.	.	0.0639
COC(=O)c1ccc(-c2sc3nc(N4CCOCC4)c4c(c3c2N)CCCC4)o1	.	.	.	-4.29	.	.	0.0582
COc1ccc(N2C(=O)CSC23C(=O)Nc2ccccc23)cc1OC (centres undefined)	.	.	/	/	.	.	.
C1=CCC(CN2CCNCC2)CC1 (centres undefined)	.	.	/	.	/	/	/
CCOC(=O)c1ccc(-c2ccc(/C=N/NC(=O)Cc3nnc(N)s3)o2)cc1	.	/	/	-11.7	/	/	.
N#Cc1c(NCCN)nc(-c2ccccc2)c2c1CCCC2	.	84.5	.	-4.04	.	.	0.05
CCN(CC)C(=O)Cn1c(=O)c2ccccc2n2c(=S)sc(-c3cccc(C)c3)c12	.	.	/	/	.	.	0.049
CCS(=O)(=O)Nc1ccc(-c2nc3cccnc3s2)cc1	.	.	/	/	/	/	/
CC1CC(C)(C)CC2(C1)NC(=S)N(c1ccccc1)N2 (centres undefined)	.	.	.	.	.	.	/
O=C(COc1cccnc1[N+](=O)[O-])Nc1ccc(S(=O)(=O)N2CCOCC2)cc1	.	.	.	.	/	/	/
Cc1cc([N+](=O)[O-])cnc1Sc1nccn1C	.	.	.	.	.	.	/
CCOC(=O)C1CCCN(C(=O)c2cn(CC)c(=O)c3cc(OC)c(OC)cc23)C1 (centres undefined)	.	.	/	/	.	.	.
CC1(C)CC(=O)C(C=NCCN2CCN(C3CC(=O)N(c4ccc(Cl)c(Cl)c4)C3=O)CC2)=C(O)C1 (centres undefined)	.	.	/	-6.7	/	/	.
CCSc1nnc(NC(=O)C(CC)(C(F)(F)F)C(F)(F)F)s1	.	.	.	.	.	.	.
CCCCN=C1NC(=O)C(CC(=O)NCCc2ccc(OC)cc2)S1 (centres undefined)	.	.	/	/	.	.	/
COc1ccc(N2C(=O)CSC23C(=O)N2CCCc4cccc3c42)cc1 (centres undefined)	.	.	.	/	.	.	/
Nc1[nH]n2c(=O)cc(-c3ccccc3)nc2c1N=Nc1ccc(S(N)(=O)=O)cc1	.	.	.	.	/	/	/
CCN(CC)CCCNC(=O)C1c2ccccc2Oc2ccccc21	.	.	/	.	.	.	/
SMILES	p97 ATPase inh	L major viab	Insulin prom inh	ROMK primary	HCT116 bCat-KO	PTEN del growth	ROMK retest
CCCC(=O)OCCNc1cc(Sc2nccn2C)c2nonc2c1[N+](=O)[O-]	.	99.9	.	-4.7	1.9	1.7	0.0505
COc1cc(CNCCNC(=O)c2nonc2N)ccc1OCc1ccc(Cl)cc1	.	98	/	-3.1	/	/	0.053
CCOc1ccc2[nH]c(=O)c(CN(CCO)C(c3nnnn3C3CCCCC3)C(C)C)cc2c1 (centres undefined)	.	69	.	-2.4	.	.	0.059
O=C(COc1ccc(C(=S)N2CCC(Cc3ccccc3)CC2)cc1)N1CCOCC1	.	.	/	.	/	/	/
Cc1cc(NC(=O)CSc2nnc(-c3ccncc3)n2N)ccc1Br	.	.	.	/	.	.	/
O=C(NCc1ccco1)c1cccc(C(F)(F)F)c1	.	.	.	.	/	/	/
O=C(Nc1ccc(Oc2cccc(C(F)(F)F)c2)nc1)c1cccs1	.	/	/	/	/	/	0.064
